Data published in ChEMBL document CHEMBL4513216, “Probing the Open Global Health Chemical Diversity Library for Multistage-Active Starting Points for Next-Generation Antimalarials” (ACS Infect Dis, 2020).
Hit rate of the full screen: of about 69,000 compounds, about 8,600 (12%) showed an effect of 50% or more. This is one part of a sample in which strong results are shown more often than they occur.

Each molecule was assayed on Plasmodium berghei (assay: Screen against P. berghei liver stage (PbLuc), transformed with Luciferase, at 10uM). Conditions: tested at 10 uM.
Format: functional, HepG2

Row | SMILES | INHIBITION [%]
1 | O=C1CNc2ncnc(Nc3cnn(Cc4ccccc4F)c3)c2N1 | 33.5
2 | Cc1cnc2[nH]c(C(F)(F)F)c(CN3CCOCC3)c2c1 | -0.232
3 | COc1ccc(F)cc1C(=O)N1C[C@H]2CC(OC)C[C@H]2C1 (stereo partly specified) | 23.2
4 | CC1=C(C#N)C(=O)NC(=O)/C1=C\c1c(C)[nH]n(-c2ccc(C)cc2)c1=O | 47.1
5 | CNC(=O)[C@@H](CC(C)C)N1CCC[C@H]1C(=O)N(C)Cc1cccnc1 | 45.1
6 | CC(C)OCc1cccc(NC(=O)N(C)Cc2ncnn2C)c1 | 45.8
7 | CCS(=O)(=O)c1ncc(CN2CCSCC2)n1CCc1ccccc1 | 58.9
8 | CCS(=O)(=O)CC(=O)NCC1(c2c(F)cccc2F)CCCC1 | 57.4
9 | CCOCC(=O)N1CCC(C)(c2nccs2)CC1 | 38.05
10 | Cc1nn(C)c(C)c1NC(=O)CCn1ncc2ccc(Cl)cc21 | -14.7
11 | Cc1occc1C(=O)N1C[C@@H]2OCCN(CCN3CCCC3)[C@@H]2C1 | 66
12 | CCCN(C(=O)c1ccncc1)c1nc2c(s1)CCc1c-2cnn1C | 46
13 | Cc1cc(C(NC(=O)CNS(C)(=O)=O)C(C)C)c(C)s1 (stereo unspecified) | 22.3
14 | CC(Cn1cc(Br)cn1)C(=O)Nc1ccn(C)n1 (stereo unspecified) | 15.7
15 | Cc1nn2cc(CCNC(=O)c3cc(C(C)C)no3)nc2s1 | -97.2
16 | CN(C)c1nccc(C2CN(S(C)(=O)=O)C2)n1 | 20.2
17 | CCS(=O)(=O)N1CCN(C(=O)NC(C)C)CC2(CNC(=O)C2)C1 (stereo unspecified) | 3.25
18 | Cc1ccc(=O)n(CC(=O)N(C)Cc2csc(-c3cccs3)n2)n1 | 5.23
19 | COCCN(Cc1ccccc1)C(=O)c1csc(-c2nnc[nH]2)n1 | 24.7
20 | O=C(CCn1cnnn1)N1CCCC(CO)(CCc2ccccc2)C1 (stereo unspecified) | 39.8
21 | Cc1ccc(CNC(=O)CNCC2CCN(CCO)CC2)s1 | 10.6
22 | COc1coc(CN2CCCC(CCc3ccc(F)cc3)C2)cc1=O (stereo unspecified) | 73.5
23 | Cc1cc(N2CCC3(CC2)C(C(=O)O)CC(=O)N3C)nc2ccccc12 (stereo unspecified) | 9.56
24 | O=C([C@H]1C[C@@H]2CCN(c3cccc(F)c3)C[C@H]2O1)N1CCCC1 | 89.5

Row | SMILES | INHIBITION [%]
25 | Cc1nc(-c2cccc(Cl)c2)n(CC(=O)NCC2CCCO2)c(=O)c1C (stereo unspecified) | 13.8
26 | COC(=O)CC1CCCCN1CC(=O)Nc1ccc(F)cc1Cl (stereo unspecified) | 62.4
27 | Cc1oncc1C(=O)NCc1cc(=O)n2c(n1)CN(CC1CC1)CCC2 | 36.4
28 | CS(=O)(=O)N1CC2(CCCN(C3COC3)C2)Cc2ccccc21 (stereo unspecified) | 28.4
29 | CCOC1CCCN(C(=O)c2ccccc2NCc2cccnc2)C1 (stereo unspecified) | 16.8
30 | Cc1n[nH]c(C)c1CN(C)C(C(=O)O)c1ccc2c(c1)OCO2 (stereo unspecified) | 11.2
31 | Cc1sc2c(C3CCCN(C(C)C)C3)nc(C)n2c1C (stereo unspecified) | -12.9
32 | CCn1c(C(=O)N2CCCN(CC(N)=O)CC2)cc2ccccc21 | -27.8
33 | CCS(=O)(=O)N1CCC2(CC1)COC(COc1cccnc1)C2 (stereo unspecified) | 5.63
34 | Cc1ccc2c(n1)N(Cc1cccnc1)CCN(C(=O)C1CCC1)C2 | 32.4
35 | CCOC(=O)NCCC(=O)NC(C)(C)c1ccc2c(c1)OCCO2 | -15.7
36 | Cc1nnc(NC(=O)CCc2c(C)nn3cnnc3c2C)s1 | 16.6
37 | c1ccc(C2CN(c3ncnc4[nH]cnc34)CCO2)cc1 (stereo unspecified) | -66.9
38 | CN(C)C(=O)Cn1c(C2CC2)c(CN2CCC(O)CC2)c2cccnc21 | -8.58
39 | CC(NC(=O)NCc1ccc(Cl)cc1)c1ccccn1 (stereo unspecified) | 13.5
40 | CC(C)c1cc(=O)[nH]c(-c2ccccc2CN2CCCC2C)n1 (stereo unspecified) | 31.8
41 | Cc1ccccc1C(=O)NC(C)c1cnn(C)c1 (stereo unspecified) | 40.8
42 | CN(Cc1cccnc1)[C@@H]1CN(C(=O)c2ccoc2)[C@@H]2CCCO[C@H]12 | -2.35
43 | CC(c1nc(-c2cccnc2)no1)N(C)CCCOc1ccccc1 (stereo unspecified) | 18.5
44 | CC(C)CNc1c(NCc2ccco2)c(=O)c1=O | -4.28
45 | O=C(NCCCn1cccn1)C1(c2ccccc2)CCOCC1 | 16.8
46 | COc1ccccc1C(C)CC(=O)N1CCCS1(=O)=O (stereo unspecified) | -6.7
47 | CSc1ccc(C(C(=O)O)N2CCCC2)cc1 (stereo unspecified) | 34.9
48 | Cc1cc(Nc2ccc(F)cn2)cc(C2CCN(Cc3ncc[nH]3)C2)n1 (stereo unspecified) | 42.6

Row | SMILES | INHIBITION [%]
49 | CN1CCC(N(C)C(=O)CCc2ccc(F)c(F)c2)C1=O (stereo unspecified) | 17.9
50 | Cc1cccc(CN2CCc3nnc(CO)n3CC2)n1 | 27.4
51 | Cc1cc(C)cc(C(=O)NCCCNc2ncccn2)c1 | 55.4
52 | CCNc1nc(-c2cccnc2)c(-c2ccnc(NCCO)n2)s1 | -80.5
53 | CCCc1nc(C)cc(N2CCNC(C(=O)NC3CC3)C2)n1 (stereo unspecified) | 47.1
54 | Cc1cc(C(=O)N(C)Cc2ccccc2OCC(C)C)cc(=O)[nH]1 | 58.1
55 | CNC(=O)[C@@H](c1ccccc1F)N1CCC[C@H]1C(=O)NC1CCCC1 | -49.3
56 | Cc1ccc(CN(CCN(C)C)C(=O)Nc2ccc(C)c(C#N)c2)s1 | 60
57 | CN(CCCc1cnn(C)c1)Cc1cc2n(n1)CCCNC2 | 49.4
58 | CN(C)CCOCc1nnc2n1CCN(Cc1ccco1)C2 | -13.7
59 | O=C1CC2(CCCC2)CC(=O)N1CCn1cnnc1 | -28.9
60 | CCN1CCN(C(=O)c2cccc(CN3CCOCC3)c2)CC1 | -14.8
61 | OC(CN1CCC(CNCc2ccccn2)CC1)c1ccccc1 (stereo unspecified) | -36.1
62 | CN(C)C(=O)CC1CC2(CCN(Cc3ccsc3)CC2)c2ccccc21 (stereo unspecified) | 64.2
63 | CNc1cncc(C2CCCN2C(=O)Cn2ccnc2C)n1 (stereo unspecified) | 2.915
64 | O=c1cc(CN2CCCC(CCc3c(F)cccc3F)C2)[nH]c(=O)[nH]1 (stereo unspecified) | 58.5
65 | Cn1cccc1C(=O)N1C[C@@H]2C[C@@H](c3nc(C4CC4)cs3)O[C@@H]2C1 | -5.08
66 | COc1ccsc1C(=O)Nc1cc(CN2CCOCC2)ccc1C | -29.4
67 | CSCCC(NC(N)=O)C(=O)NCc1ccc(-n2cccn2)cc1 (stereo unspecified) | 56.6
68 | CC(C)N1CCOCC2(CCN(c3cnccn3)CC2)C1 | 35.8
69 | O=C(c1ccccn1)N1C[C@H]2CC[C@@H](C1)N(C(=O)CCC(F)(F)F)C2 | 6.33
70 | CCc1cc(N2CCC(NCc3ccc(C)o3)CC2)ncn1 | -24.9
71 | CCn1cc(-c2nccnc2C2CCCN(C(C)=O)C2)cn1 (stereo unspecified) | -14.2
